Article PMC5540273 (PLoS ONE, 2017)

What was measured:
Conditions in all cases: concentration: 1 μM, replicates: in singlicate; n = 1
FYN = system: FYN
GAK = system: GAK
GCN2(Kin.Dom.2,S808G) = system: T1, GCN2(Kin.Dom.2,S808G)
T1 construct: gene EIF2AK4

GRK1 = system: GRK1
GRK2 = system: T2, GRK2
T2 construct: gene ADRBK1

GRK3 = system: T3, GRK3
T3 construct: gene ADRBK2

GRK4 = system: GRK4
GRK7 = system: GRK7
GSK3A = system: GSK3A
GSK3B = system: GSK3B
HASPIN = system: T4, HASPIN
T4 construct: gene GSG2

HCK = system: HCK
HIPK1 = system: HIPK1
HIPK2 = system: HIPK2
HIPK3 = system: HIPK3
HIPK4 = system: HIPK4
HPK1 = system: HPK1
HUNK = system: HUNK
ICK = system: ICK
IGF1R = system: IGF1R
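Further: KINOMEscan kinase panel screen.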

| Compound | %Inh (FYN) | %Inh (GAK) | %Inh (GCN2(Kin.Dom.2,S808G)) | %Inh (GRK1) | %Inh (GRK2) | %Inh (GRK3) | %Inh (GRK4) | %Inh (GRK7) | %Inh (GSK3A) | %Inh (GSK3B) | %Inh (HASPIN) | %Inh (HCK) | %Inh (HIPK1) | %Inh (HIPK2) | %Inh (HIPK3) | %Inh (HIPK4) | %Inh (HPK1) | %Inh (HUNK) | %Inh (ICK) | %Inh (IGF1R) |
| --- | --- | --- | --- | --- | --- | --- | --- | --- | --- | --- | --- | --- | --- | --- | --- | --- | --- | --- | --- | --- |
| CC(C)c1nc(-c2ccc(F)c(NS(=O)(=O)c3c(F)cccc3F)c2)c(-c2ccnc(Nc3ccc(N4CCOCC4)nc3)n2)s1 [GSK1804250] | 95.9% | 92.1% | 100% | 0% | 6% | 7% | 9% | 0% | 40% | 23% | 18% | 98.4% | 17% | 0% | 30% | 72% | 56% | 7% | 0% | 8% |
| Cc1ccc(NC(=O)c2ccc(Cl)c(Cl)c2)cc1-c1ccc(C(=O)Nc2ccncc2)cc1 [GSK1398460] | 31% | 45% | 8% | 0% | 0% | 24% | 4% | 0% | 6% | 15% | 0% | 9% | 0% | 0% | 17% | 0% | 40% | 25% | 0% | 19% |
| Cc1ccc(NC(=O)c2cccc(N3CCCCC3)c2)cc1-c1ccc(C(=O)NCC2CC2)cc1 [GSK1917008] | 15% | 11% | 15% | 3% | 6% | 27% | 10% | 0% | 27% | 10% | 0% | 0% | 0% | 0% | 14% | 17% | 38% | 0% | 23% | 9% |
| Nc1cccc(-c2ccc3c(N)n[nH]c3c2)c1 [GSK2193613] | 13% | 44% | 0% | 0% | 0% | 55% | 9% | 0% | 0% | 96.2% | 90.5% | 0% | 0% | 0% | 100% | 0% | 48% | 23% | 0% | 8% |
| CCNC(=O)/C=C/c1n[nH]c2cc(Sc3ccccc3C(=O)NC)ccc12 | 0% | 13% | 6% | 14% | 25% | 20% | 0% | 0% | 18% | 29% | 14% | 7% | 23% | 2% | 22% | 0% | 8% | 0% | 0% | 10% |
| CN1CCN(Cc2ccc(NC(=O)Nc3ccc(N(C)c4ccnc(Nc5ccc(CS(C)(=O)=O)cc5)n4)cc3)cc2)CC1.Cl [GW827654] | 40% | 36% | 17% | 9% | 27% | 21% | 86% | 3% | 4% | 32% | 19% | 47% | 83% | 82% | 91.9% | 90.9% | 99.6% | 0% | 71% | 0% |
| COC(=O)Nc1nc2ccc(Oc3ccc(NC(=O)Nc4cc(C(F)(F)F)ccc4F)cc3)cc2[nH]1.Cl [GW654607] | 54% | 0% | 6% | 0% | 0% | 0% | 11% | 0% | 4% | 9% | 12% | 51% | 8% | 0% | 10% | 92% | 57% | 8% | 11% | 2% |
| Cl.O=C(Nc1ccc(Oc2ccc3[nH]c(NC(=O)c4ccco4)nc3c2)cc1)Nc1cc(C(F)(F)F)ccc1F [GW683134] | 42% | 0% | 10% | 0% | 0% | 11% | 100% | 0% | 0% | 9% | 0% | 58% | 0% | 0% | 11% | 88% | 40% | 0% | 0% | 17% |
